{
  "source": "the supplement of paper PMC8728848",
  "binders": {"B1": {"name": "Pbx2 (Cryptococcus neoformans) (protein)", "chain": "AVSPLPSSTELVFYSQKRRRRRICSTATGSLSTPDPTRMTSDPYKRVGMRFSSVPRLLITFLSLLLLVSAAPPCVRFADYDSINQMFIDGGPGTKVLLCPNRLYRLSGPIIFTAADQEIATYGYPTGSERAVLRVEGRNTATAIQGDCRRCARVSVKNLVVDGNRKKLGRMRDFQLATGLVVLGGNEGQSIQNSWIKNPRGFTAIHIREGDKLQCSGARVEKNEIGPVGEEYDPEKDGDDPEMSPLGRPLADGVSIACRDSFIRDNTFRDNTDAAIVVYCSPGTLIHANHIFAQSLSAMAGILMVDSTPFNGDYTGTVVRSNIIDAVSRTIRVGIGIGPTVWSDDTETILTGGSVIGNGLKGRYMGYGIAAAGLKQWTIKDNWDEAKHEGRKSARCFDEPVNPDPIGLLYNRPTMEDCTVQSGFADHDFQYLVCIDGLYDKTNPPKHDPAPLAHDPSPTNAQEDNTVQQDGGDSKSKSIEQPREASDIEAEPSVEKMFSTGSEMMDDVLEHSHQRMHEVIDHLSRRIDILGAASAGKGSGDSKISEVLDPAMSSHLEKLQRKIEHLEFSLRSQIETAIQLRSAIQGWDQEMALVTDWEYDILLDVRHKLELSSYPHDQPLDPRLMRGQSYLNNEAVLVDDHSHPSLEGENLRAMSDRARLNANEEA"}},
  "experiment_in_all_cases": "glycan array binding signal (z-score within array); higher = stronger binding",
  "conditions_in_all_cases": "glycan notation: IUPAC condensed, linker removed",
  "key": {"[1]": {"target": "Fuc(a1-2)Gal(b1-4)[Fuc(a1-3)]GlcNAc(b1-3)GalNAc", "in_short": "(§1)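 Negative Z-scores can be read as non-binding. The Z-score is calculated within each array and then averaged across arrays of one protein sequence at different concentrations or buffers and across linkers. Arrays, 3228 in all, were curated from the Consortium for Functional Glycomics database and kept only where the protein sequence was available.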"}, "[2]": {"target": "Fuc(a1-2)Gal6S(b1-3)GlcNAc6S", "in_short": "as §1"}, "[3]": {"target": "Fuc(a1-2)Gal6S(b1-4)Glc", "in_short": "as §1"}, "[4]": {"target": "Fuc(a1-2)[Gal(a1-3)]Gal(b1-3)GlcNAc(b1-2)Man(a1-3)[Fuc(a1-2)[Gal(a1-3)]Gal(b1-3)GlcNAc(b1-2)Man(a1-6)]Man(b1-4)GlcNAc(b1-4)GlcNAc", "in_short": "as §1"}, "[5]": {"target": "Fuc(a1-2)[Gal(a1-3)]Gal(b1-3)GlcNAc(b1-3)GalNAc", "in_short": "as §1"}, "[6]": {"target": "Fuc(a1-3)[Gal(b1-4)]GlcNAc", "in_short": "as §1"}, "[7]": {"target": "Fuc(a1-3)[Gal(b1-4)]GlcNAc(b1-2)Man", "in_short": "as §1"}, "[8]": {"target": "Fuc(a1-3)[Gal(b1-4)]GlcNAc(b1-2)Man(a1-3)[Fuc(a1-3)[Gal(b1-4)]GlcNAc(b1-2)Man(a1-6)]Man(b1-4)GlcNAc(b1-4)GlcNAc", "in_short": "as §1"}, "[9]": {"target": "Fuc(a1-3)[Gal3S(b1-4)]GlcNAc", "in_short": "as §1"}, "[10]": {"target": "Fuc(a1-3)[GalNAc(b1-4)]GlcNAc", "in_short": "as §1"}, "[11]": {"target": "Gal(a1-3)Gal(b1-3)[Fuc(a1-4)]GlcNAc(b1-2)Man(a1-3)[Gal(a1-3)Gal(b1-3)[Fuc(a1-4)]GlcNAc(b1-2)Man(a1-6)]Man(b1-4)GlcNAc(b1-4)GlcNAc", "in_short": "as §1"}, "[12]": {"target": "Gal(a1-3)Gal(b1-4)GlcNAc", "in_short": "as §1"}, "[13]": {"target": "Gal(b1-3)GlcNAc(b1-2)Man(a1-3)[GlcNAc(b1-4)][Gal(b1-3)GlcNAc(b1-2)Man(a1-6)]Man(b1-4)GlcNAc(b1-4)GlcNAc", "in_short": "as §1"}, "[14]": {"target": "Gal(b1-3)GlcNAc(b1-3)GalNAc", "in_short": "as §1"}, "[15]": {"target": "Gal(b1-4)GlcNAc(b1-3)Gal(b1-3)GlcNAc", "in_short": "as §1"}, "[16]": {"target": "Gal(b1-4)GlcNAc(b1-3)Gal(b1-4)GlcNAc(b1-2)Man(a1-3)[Gal(b1-4)GlcNAc(b1-3)Gal(b1-4)GlcNAc(b1-2)Man(a1-6)]Man(b1-4)GlcNAc(b1-4)GlcNAc", "in_short": "as §1"}, "[17]": {"target": "Gal(b1-4)GlcNAc(b1-3)Gal(b1-4)GlcNAc(b1-3)Gal(b1-4)GlcNAc", "in_short": "as §1"}, "[18]": {"target": "Gal(b1-4)GlcNAc(b1-3)Gal(b1-4)GlcNAc(b1-3)Gal(b1-4)GlcNAc(b1-2)Man(a1-3)[Gal(b1-4)GlcNAc(b1-3)Gal(b1-4)GlcNAc(b1-3)Gal(b1-4)GlcNAc(b1-2)Man(a1-6)]Man(b1-4)GlcNAc(b1-4)GlcNAc", "in_short": "as §1"}, "[19]": {"target": "Gal(b1-4)GlcNAc(b1-3)Gal(b1-4)GlcNAc(b1-3)[Gal(b1-4)GlcNAc(b1-3)Gal(b1-4)GlcNAc(b1-6)]GalNAc", "in_short": "as §1"}, "[20]": {"target": "Gal3S6S(b1-4)GlcNAc6S", "in_short": "as §1"}, "[21]": {"target": "Gal4S(b1-4)GlcNAc", "in_short": "as §1"}, "[22]": {"target": "Gal4S6S(b1-4)GlcNAc", "in_short": "as §1"}, "[23]": {"target": "Gal6S(b1-3)GlcNAc6S", "in_short": "as §1"}, "[24]": {"target": "Gal6S(b1-4)GlcNAc6S", "in_short": "as §1"}, "[25]": {"target": "GalNAc(a1-3)GalNAc(a1-3)Gal(a1-4)Gal(b1-4)GlcNAc", "in_short": "as §1"}, "[26]": {"target": "GalNAc3S(b1-4)GlcNAc", "in_short": "as §1"}, "[27]": {"target": "GalNAc4S6S(b1-4)GlcNAc", "in_short": "as §1"}, "[28]": {"target": "GlcNAc(b1-2)[GlcNAc(b1-6)]Man(a1-6)[GlcNAc(b1-2)Man(a1-3)]Man(b1-4)GlcNAc(b1-4)[Fuc(a1-6)]GlcNAc", "in_short": "as §1"}, "[29]": {"target": "GlcNAc(b1-3)Gal(b1-3)GalNAc", "in_short": "as §1"}, "[30]": {"target": "GlcNAc(b1-3)Gal(b1-4)GlcNAc(b1-2)Man(a1-3)[GlcNAc(b1-3)Gal(b1-4)GlcNAc(b1-2)Man(a1-6)]Man(b1-4)GlcNAc(b1-4)GlcNAc", "in_short": "as §1"}},
  "note": "About 410 targets per protein were measured; listed, in parts, are those with the strongest signals and a random draw of the rest.",
  "data": [
    {"binder": "B1", "values": [
      {"measurement": "glycan array binding signal (z-score)", "setting": "[1]", "result": 5.82},
      {"measurement": "glycan array binding signal (z-score)", "setting": "[2]", "result": 3.8},
      {"measurement": "glycan array binding signal (z-score)", "setting": "[3]", "result": -0.497},
      {"measurement": "glycan array binding signal (z-score)", "setting": "[4]", "result": -0.446},
      {"measurement": "glycan array binding signal (z-score)", "setting": "[5]", "result": -0.12},
      {"measurement": "glycan array binding signal (z-score)", "setting": "[6]", "result": -0.094},
      {"measurement": "glycan array binding signal (z-score)", "setting": "[7]", "result": -0.041},
      {"measurement": "glycan array binding signal (z-score)", "setting": "[8]", "result": 0.271},
      {"measurement": "glycan array binding signal (z-score)", "setting": "[9]", "result": 0.057},
      {"measurement": "glycan array binding signal (z-score)", "setting": "[10]", "result": -0.291},
      {"measurement": "glycan array binding signal (z-score)", "setting": "[11]", "result": -0.392},
      {"measurement": "glycan array binding signal (z-score)", "setting": "[12]", "result": -0.346},
      {"measurement": "glycan array binding signal (z-score)", "setting": "[13]", "result": 0.625},
      {"measurement": "glycan array binding signal (z-score)", "setting": "[14]", "result": 0.091},
      {"measurement": "glycan array binding signal (z-score)", "setting": "[15]", "result": -0.114},
      {"measurement": "glycan array binding signal (z-score)", "setting": "[16]", "result": 4.98},
      {"measurement": "glycan array binding signal (z-score)", "setting": "[17]", "result": 0.154},
      {"measurement": "glycan array binding signal (z-score)", "setting": "[18]", "result": 4.44},
      {"measurement": "glycan array binding signal (z-score)", "setting": "[19]", "result": 2.83},
      {"measurement": "glycan array binding signal (z-score)", "setting": "[20]", "result": 6.21},
      {"measurement": "glycan array binding signal (z-score)", "setting": "[21]", "result": -0.339},
      {"measurement": "glycan array binding signal (z-score)", "setting": "[22]", "result": 2.65},
      {"measurement": "glycan array binding signal (z-score)", "setting": "[23]", "result": 3.95},
      {"measurement": "glycan array binding signal (z-score)", "setting": "[24]", "result": 2.56},
      {"measurement": "glycan array binding signal (z-score)", "setting": "[25]", "result": 0.168},
      {"measurement": "glycan array binding signal (z-score)", "setting": "[26]", "result": -0.522},
      {"measurement": "glycan array binding signal (z-score)", "setting": "[27]", "result": 6.54},
      {"measurement": "glycan array binding signal (z-score)", "setting": "[28]", "result": -0.377},
      {"measurement": "glycan array binding signal (z-score)", "setting": "[29]", "result": -0.436},
      {"measurement": "glycan array binding signal (z-score)", "setting": "[30]", "result": -0.424}
    ]}
  ]
}
